Compound activity deposited in PubChem BioAssay by National Center for Advancing Translational Sciences (NCATS).
pS6 MEF inh: reduces mTORC1 signaling in Tsc2 and p53 null MEF cells. Tsc2-/- p53-/- MEF, phospho-rpS6 immunofluorescence/PI, 24 h. Potency, µM (titrated, usually from 38.3 µM), without a hit: at the top dose activity change, negative = inhibition, actives largely listed as inhibitors. 0.78% of 44,000 active;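 also: plate controls were DMSO for no effect and rapamycin for full effect; nearly all actives have a fitted effect of over 50% in size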
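Tsc2-/-, p53-/- mouse embryonic fibroblasts (empty-vector line) exposed to compound 24 hrs at 37 C, fixed, immunostained for phospho-rpS6 and counterstained with propidium iodide. Acumen laser scanning gives % positive cells from Alexa 488/PI ratio, thresholded using 7.5 nM rapamycin; PI count gives viability.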
PMP22 txn: modulators of PMP22 gene transcription in S16 Schwann cells; S16 Pmp22-F2sN Schwann cells, FLuc/NLuc coincidence luminescence, 24 h; Potency, µM (doses to about 57.5 µM), for inactives: at the top dose activity change, negative = inhibition, usual class: inhibitors; 2% of 43,000 active; active = clear falling dose curves in both reporters; inconclusive = both reporters move, but less clearly or upward; inactive = either reporter flat; the % is the NLuc reporter signal
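Rat S16 Pmp22-F2sN cells, 500-1,000/well in phenol red-free DMEM + 10% FBS, compound-treated 24 h (37C, 5% CO2). Luminescence: FLuc read, Stop&Glo added, NLuc read.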
p53null 32C tox: kills p53 null cells at the permissive temperature; H1299-neo p53 null cells, ATP luminescence, 24 h, 32C; Potency, µM (doses to about 46.1 µM), without a hit: top-dose activity change, negative = cytotoxicity, most hits filed as cytotoxic; 0.62% of 55,000 active;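 also: 0% = DMSO only and -100% = full killing by 100 µM tamoxifen; nearly all actives have a fitted effect of over 55% in size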
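Overnight 37C seeding (600 cells/well) of H1299-neo preceded a 24 hr, 32C exposure to compounds up to 46 uM. ATP levels, read by luminescence after 20 min at RT, indicated surviving cells.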
SKOV3 invasion: blocks SKOV3ip1 adhesion and invasion in omental model; 0.1% of 46,000 active; Potency, µM (top dose mostly 45.8 µM), for the others: top-dose activity change, negative = inhibition, usual class: inhibitors; SKOV3ip1-GFP adhesion/invasion on 3D omental model, fluorescence;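 also: plate controls were DMSO wells for no effect and tomatine positive control wells for full effect; nearly all actives have a fitted effect of over 65% in size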
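Primary human omental fibroblast/mesothelial 3D culture pre-formed 48 h. SKOV3ip1-GFP cells added with compounds (0.36-46 umol/L), incubated 2 h RT/16 h 37 C, fixed; GFP cells quantified at 488/509 nm.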
p53null 39C kill: kills p53 null cells at the nonpermissive temperature | 0.97% of 55,000 active | H1299 p53-null (neo) cells, 39C, ATPlite viability, 24 h | Potency, µM (highest dose often 46.1 µM), for the others: top-dose activity, negative = cell killing, hits mostly cytotoxic;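 also: 0% = DMSO only and -100% = full killing by 100 µM tamoxifen; nearly all actives have a fitted effect of over 50% in size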
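ATP-luminescence viability readout (ATPlite, 20 min RT) after 24 hr compound treatment at 39C of H1299-neo or H1299-p53A138V cells; titration up to 46 uM; normalized to DMSO and 100 uM tamoxifen; Hill-fit AC50.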
S16 F2sN tox: toxic to S16 Pmp22-F2sN Schwann cells; AID 1508642; 0.48% of 43,000 active; Potency, µM (titrated, usually from 57.5 µM), without a hit: top-dose activity change, negative = cytotoxicity, actives largely listed as cytotoxic; S16 Pmp22-F2sN Schwann cells (luciferase reporters placed in the Pmp22 gene) viability, CellTiter-Glo, 24 h; also: nearly all actives have a fitted effect of over 65% in size
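Rat S16 Schwann reporter line, 24 h treatment with library compounds delivered at 23 nL per well. Cell viability by CellTiter-Glo luminescence.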
An asterisk follows results filed as active; i = inactive; ? = inconclusive; . = no result given. Compounds with a hit are over-represented: about 3.1% of the library has one in this group of screens. Unless noted, calls follow the shape of the dose curve; as a rule, active = well fitted curve in the direction sought with a large enough effect; inconclusive = small, poorly fitted or top-dose-only effect, or another doubt; inactive = no such curve, though single readings can be large; an effect the other way counts as inactive or inconclusive. Unless noted, % is scaled to controls: 0 for no effect and ±100 for the full control effect; potency is read from the fitted curve at half-maximal effect.

SMILES	pS6 MEF inh	PMP22 txn	p53null 32C tox	SKOV3 invasion	p53null 39C kill	S16 F2sN tox
CCc1cncnc1N1CCN(Cc2nc3ccc(C(F)(F)F)cc3[nH]2)CC1	.	.	.	-13.5%	.	.
CC(Sc1nc2ccccc2n1C)C(=O)NC(c1ccccc1)c1ccccc1 (configuration not stated)	.	.	0.3%	.	-12.5%	.
Cc1ccc(O)c(NC(=O)c2noc3c2CCCCC3)c1	-14.0%	?	12.6µM*	i	12.6µM*	-4.9%
CCCN(CCC)CC(O)Cn1cc(/C=C/C(=O)c2ccc(OC)cc2)c2ccccc21 (configuration not stated)	14.7µM*	?	?	?	?	?
Cc1[nH]c(C=C2C(=O)Nc3ccc(S(=O)(=O)Cc4c(Cl)cccc4Cl)cc32)c(C)c1C(=O)N1CCC[C@H]1CN1CCCC1	.	.	.	5.3%	.	.
COc1ccc(Nc2nc3c(S(=O)(=O)c4ccccc4)nnn3c3ccsc23)cc1OC	-5.4%	-6.9%	-4.5%	-7.3%	1.7%	13.5%
CCNC(=O)C1CCN(c2nnc(C)c3c(C)n(-c4ccc(OC)cc4)nc23)CC1	-3.1%	?	2.0%	-2.3%	9.7%	-16.6%
C#CCN1C(=O)C(O)(CC(=O)c2ccc(OC)c(OC)c2)c2cc(Br)ccc21 (configuration not stated)	5.21µM*	?	6.1%	?	?	?
CCc1c(C)sc2c1CCN(Cc1cccc(F)c1)C2c1ccccc1 (configuration not stated)	7.3%	?	30.4%	21.1%	?	10µM*
Cc1ccc(C(=O)Nc2onc3c2CCCC3)cc1	-8.3%	-5.1%	6.31µM*	-11.1%	5.01µM*	-3.2%
CCN(CC)S(=O)(=O)c1ccc2c(c1)c(=O)c(C(=O)NCc1ccccc1Cl)cn2C	-8.4%	?	?	i	5.01µM*	-28.5%
O=C(O)Cn1nnc(-c2cc(N3CCC(Oc4cc(F)ccc4Br)CC3)no2)n1	.	.	.	1.8%	.	.
CCOC(=O)c1ccc(NC(=O)c2nc(SC(C)C)ncc2Cl)cc1	2.2%	?	-0.7%	i	-11.1%	-9.3%
Cc1ccc(S(=O)(=O)c2nc(-c3cccs3)oc2SCC(=O)Nc2cc(C)cc(C)c2)cc1	20.7µM*	?	-27.7%	?	?	0.8%
CCC1=Nc2cc(C(=O)NCc3ccc(C)cc3)ccc2Sc2ccc(C)cc21	-16.4%	?	42.6%	-23.2%	6.3%	-8.0%
CCOc1ccc(-c2nc3ccccc3c(=O)o2)cc1	4.5%	-14.9%	3.98µM*	4.7%	6.31µM*	2.2%
Nc1ncn([C@@H]2O[C@H](CO)[C@@H](O)[C@@H]2O)c(=O)n1	.	.	.	-1.9%	.	.
Cc1cccc(NC(=O)c2nc(S(C)(=O)=O)ncc2Cl)c1	3.29µM*	2.38µM*	22.6%	?	75.8%	5.01µM*
COc1ccc(NC(=O)CCS(=O)(=O)c2nc(-c3cccs3)cc(C(F)(F)F)n2)cc1OC	13.1µM*	?	36.1%	?	103.3%	?
CCNc1nc2c(c(=O)n(C)c(=O)n2C)n1Cc1ccc(F)cc1	?	?	-2.1%	-0.5%	7.4%	?
COc1ccc(N2CCN(CCCNC(=O)Nc3ccccc3Cl)CC2)cc1	-8.8%	-21.3%	-11.4%	-15.7%	2.5%	-6.5%
CCN(CC)C(=O)C1CCN(S(=O)(=O)c2ccc3c(c2)CCCN3C(C)=O)CC1	-1.5%	0.3%	-0.6%	-10.6%	10µM*	?
